Screening data deposited in PubChem by several laboratories.
Most compounds without a hit are left out; they make up all but 1.3% or so of the library.
CRFBP-R2 agonist: agonists of CRF-BP/CRF-R2 complex, primary screen, cell-based, HEK293, calcium dye fluorescence, uHTS | CRF-binding protein / CRF receptor 2 complex (human) | calcium dye fluorescence (FLIPR); percent of saturating CRF peptide response | activation, % at 13.2 µM | 0.46% of 350,000 active | AID 588473, 2011;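 active = activation of at least 50%, plus an integration ratio under a set limit after plate pattern correction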;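 also: plate controls were neutral control wells without compound for no effect and CRF at EC100 for full effect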
CRFBP-R2 block: antagonists of CRF-BP/CRF-R2 complex, primary screen, cell-based, HEK293, calcium dye fluorescence, uHTS. CRF-induced calcium fluorescence. inhibition, % at 11.8 µM. 0.59% of 350,000 active. AID 588475, 2011;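 active = inhibition of the ligand-induced calcium signal above about 50% at the single tested concentration, limit read from the data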
cardiac RTF act: cardiac RTF calcium sensitivity activators, primary screen, biochemical, IANBD-TnC fluorescence, EC20 calcium | Troponin I, cardiac muscle (Homo sapiens) + Troponin T, cardiac muscle (Homo sapiens) + … | IANBD-labeled TnC RTF fluorescence at EC20 calcium; 0% EC20 calcium, 100% full calcium | activation, % at 7.2 µM | AID 493008, 2010 | 0.24% of 340,000 active;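 active = activation above the mean over all tested compounds plus 3 SD, cut at about 30% in these data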;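 also: rise in fluorescence read as greater calcium sensitivity of cardiac thin filaments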
Cardiac RTF inh: cardiac RTF calcium sensitivity inhibitors, primary screen, biochemical, IANBD-TnC fluorescence, EC70 calcium; Troponin I, cardiac muscle (Homo sapiens) + Troponin T, cardiac muscle (Homo sapiens) + …; inhibition, % at 7.15 µM; IANBD-labeled cardiac RTF, Ca2+ fluorescence; 0.12% of 340,000 active; AID 493244, 2011;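 active = inhibition above the mean inhibition of all tested compounds plus 3 SD, cut at about 17% in these data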;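 also: assay run at fixed EC70 calcium of 1.6 mM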
* hit, by the source's call; i = inactive; nt = no result given; + = active, no number.

SMILES	CRFBP-R2 agonist	CRFBP-R2 block	cardiac RTF act	Cardiac RTF inh
CCN(CC(=O)Nc1cc(Cl)cc(Cl)c1)CC(=O)NC1CCS(=O)(=O)C1 (stereo not given)	3	-7	-7	4
CCCN(C(=O)CSc1nc2ccccc2n1CC)C1CCS(=O)(=O)C1 (stereo not given)	-2	1	-6	-6
Cc1ccc(C(=O)OCC(=O)NC(C)C2CC3CCC2C3)cc1N (stereo not given)	-1	-2	0	-5
COc1ccccc1CN(C)C(=O)c1cccc(S(=O)(=O)N2CCCc3ccccc32)c1	2	4	-1	1
OCCc1c[nH]c2ccc(C(F)(F)F)cc12	2	11	13	0
COC(=O)c1cn(NC(=O)c2ccc(F)cc2)c(=O)c2ccccc12	0	105*	5	-8
COc1ccc2[nH]c(CN3CCC(CO)(CCOc4ccccc4)CC3)c(C)c2c1	-1	7	-2	-4
COc1ccccc1CC(=O)NCc1nn(-c2ccccc2)nc1C	2	11	-3	9
COc1ccc(/C=C2\CCC(C3CCCC3)C2=O)cc1 (stereo not given)	2	-15	-4	0
COc1ccc(-n2c(C)cc(/C=C3\SC(=S)N(Cc4ccco4)C3=O)c2C)cc1	25	-41	31*	-27
O=C(OCCN1C(=O)c2cccc3c(N4CCOCC4)ccc(c23)C1=O)c1ccc(Cl)cc1Cl	176*	-161	192*	-268
Cc1onc(-c2ccccc2)c1C(=O)NNC(=S)NC(=O)/C=C/c1ccccc1	66*	-26	-2	3
O=C(Nc1ccc(Cc2ccncc2)cc1)c1cc(F)c(F)cc1Cl	1	7	-2	-5
O=C(Nc1ccccc1)Nc1ccc(O)c2ccccc12	0	70*	nt	nt
O=C(O)C1C2C=CC(C2)C1C(=O)NCCc1cccc(Cl)c1 (stereo not given)	1	50*	7	-6
CC(=O)c1ccc(NC(=O)CSc2ccc3nnc(-c4cccnc4)n3n2)cc1	19	-45	-2	0
COc1cc(OC)c2cc(C(=O)N[C@@H](Cc3ccccc3)C(=O)O)n(C)c2c1	-1	2	-4	1
COc1cccc2c1C(=O)c1c(O)c3c(c(O)c1C2=O)CC(O)(C(=O)CO)CC3OC1CC(N(C)C)C(O)C(C)O1 (stereo not given)	91*	-102	201*	-269
CCCC(=O)Nc1ccc(-c2nc3cc(C)c(C)cc3o2)c(O)c1	3	75*	0	-9
O=C1S/C(=C/c2ccc(N3CCOCC3)o2)C(=O)N1Cc1ccc(F)cc1	114*	-132	72*	-51
CCCOc1ccccc1C1C(C(=O)OC)=CN(C(C)C)C=C1C(=O)OC	-4	2	-2	4
COc1ccc(NC(=O)CSc2nnc(N)s2)c([N+](=O)[O-])c1	0	65*	-1	2
Cc1ccc(CNC(=O)C2CCC(=O)N(C3CCCC3)C2)c(F)c1F (stereo not given)	-1	13	-2	-4
Cc1ccc(NC(=O)NNC(=O)CN2C(=O)COc3ccccc32)cc1	1	8	-4	-22
CC1(C)Cc2cccc(OCC(O)CN3CCN(c4ccccn4)CC3)c2O1 (stereo not given)	-2	0	-8	-7
SMILES	CRFBP-R2 agonist	CRFBP-R2 block	cardiac RTF act	Cardiac RTF inh
Cc1nc(CNS(=O)(=O)c2ccc3ccccc3c2)cs1	-2	65*	2	-4
COc1ccc(-c2noc(CN3CCN(C(=O)c4cccs4)CC3)n2)c(OC)c1OC	-1	-1	-1	-3
COC(=O)CNC(=O)c1ccc(F)cc1	0	-3	nt	nt
CCN(CC)c1ccc2cc(-c3nc4ccccc4[nH]3)c(=O)oc2c1	227*	-190	+	i
CN(c1ccccc1)c1ccc(/C=C/[N+](=O)[O-])cc1	75*	-162	14	-13
c1ccc2c(c1)OCCOCCOCCOCCOc1ccccc1OCCOCCOCCO2	1	50*	-3	2
CC(C)(C)S(=O)(=O)N1C[C@@H]2CC/C=C\C/C=C\2[C@H]1CCO	2	28	-5	-11
COc1ccc(OCc2cc(/C=N\NC(=O)c3ccccc3)ccc2OC)cc1	2	8	6	-4
Cc1ccccc1CNC(=O)c1ccccc1NS(C)(=O)=O	-2	32	2	-6
COC(=O)c1cc2occc2n1CC(=O)Nc1ccc(OC)c(OC)c1OC	1	21	7	-6
COC(=O)/C=c1/s/c(=C(\C#N)C(=O)NCc2ccco2)n(-c2ccccc2)c1=O	7	78*	0	-2
O=C(/C=C/c1cccc(O)c1)c1cccnc1	-1	-26	2	-3
c1ccc2c(c1)CNc1ccccc1-2	-3	-7	-11	-1
O=C(CN(C(=O)c1csnn1)c1ccccc1C(F)(F)F)NC1CCCCC1	1	-2	-4	8
O=C1CSC(c2cn(-c3ccccc3)nc2-c2cc3ccccc3oc2=O)N1Cc1ccccc1 (stereo not given)	0	11	1	3
N#C/C(=C\c1ccccc1[N+](=O)[O-])C(=O)NC1CCCCC1	100*	-161	6	-23
COc1cccc(C2C3CN(C)CC=C3C(C#N)=C(N)C2(C#N)C#N)c1OC (stereo not given)	72*	-8	25	-38
O=C1CCNc2ccc(-c3ccccc3)cc21	34	9	64*	-71
CC(C)(C)C(=O)/C=c1\[nH]c(=O)/c(=C\c2ccc(F)cc2)s1	2	-8	2	-3
Cn1nccc1C(=O)Oc1ccc(/C=N/NC(=O)c2ccccc2O)cc1	-1	1	9	-8
Cc1ccc([C@H]2C(C(=O)O)=CC[C@@H](c3ccc(Cl)cc3)N2S(=O)(=O)c2ccc(C)cc2)cc1	6	66*	-4	-6
C/C(=N\NC(=S)Nc1ccc(C)cc1)c1cccc(N)c1	179*	17	2	6
CCOC(=O)NC(=O)C(/C=N/c1sccc1C(=O)OC)=C(\C)O	30	-6	nt	nt
COC1=C/C(=C/c2c(N)n3cc(C)sc3nc2=O)C=CC1=O	61*	-70	17	-10
CN1C(=O)c2cccc3c(Cl)ccc(c23)C1=O	-2	-4	13	0
SMILES	CRFBP-R2 agonist	CRFBP-R2 block	cardiac RTF act	Cardiac RTF inh
Cc1n[nH]c(C)c1N1C(=O)c2cccc3c(N4CCCCCC4)ccc(c23)C1=O	400*	-375	317*	-391
CCOC(=O)CCSc1nc(-c2ccc3c(c2)OCO3)cc(C(F)(F)F)c1C#N	8	-16	-1	10
O=C(O)c1ccc(Nc2nc(-c3cc4ccccc4oc3=O)cs2)cc1O	61*	-44	nt	nt
Cc1ccc(NS(=O)(=O)c2cccc3nsnc23)cc1	-1	75*	1	-2
CCOc1ccccc1C(=O)N1CCN(c2cccc(Cl)c2)CC1	-1	-39	1	-7
Cc1[nH]c2ccccc2c1SCCNC(=O)c1ccc(S(=O)(=O)N2CCCC2)cc1	-4	114*	-2	-6
